Structures are written as SMILES. Several values for one entry are separate records, joined by “and”; a condition that tells them apart may be missing. Identical values can stand only once. Results filed as inconclusive are left out. The source holds several records for some structures; these can differ, active in one and inactive in another. Activity calls are given as the source filed them. Unless noted, how the calls were made is not given here.

Consider 8 molecules from PubChem BioAssay (NCATS).

Experiment [1] is described as follows: qHTS profiling for inhibitors of Plasmodium falciparum (3D7) proliferation (AID 743322).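 Further: infected erythrocytes exposed to compound for 72 h before lysis; 100% = DMSO vehicle wells and 0% = 0.29 µM artemisinin.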 Particulars: P. falciparum 3D7 proliferation; at 28.7 µM (top of the series) unless noted. Summed up:
(§1)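 Erythrocytes infected with P. falciparum (0.3% parasitemia, 2.5% hematocrit) incubated with compounds 72 h at 37 C, 5% CO2. Lysis with saponin/Triton buffer containing SYBR Green I, overnight at room temperature in the dark; DNA fluorescence (485/535 nm) normalised to 0.29 uM artemisinin and DMSO.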

Experiment [2] is described as follows: qHTS profiling for inhibitors of Plasmodium falciparum (DD2) proliferation (AID 743323). Particulars: lower = more inhibition; at 28.7 µM (top of the series) unless noted. The essentials:
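P. falciparum Dd2-infected erythrocytes (0.3% parasitemia, 2.5% hematocrit) exposed 72 h at 37 C, 5% CO2. Lysis with SYBR Green, overnight at room temperature, fluorescence 485/535 nm; normalized to 0.29 uM artemisinin and DMSO.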

Experiment [3] can be described thus: qHTS profiling for inhibitors of Plasmodium falciparum (HB3) proliferation (AID 743324; active means well fitted curve in the direction sought with a large enough effect; an effect the other way counts as inactive or inconclusive;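 further: 100% = DMSO vehicle wells and 0% = artemisinin-treated control wells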). Particulars: Plasmodium falciparum HB3 blood-stage proliferation; at 28.7 µM (top of the series) unless noted. Summed up: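 P. falciparum HB3 grown in erythrocytes (0.3% parasitemia, 2.5% hematocrit final) with compound for 72 h at 37 C, 5% CO2. Parasite DNA detected by SYBR Green after saponin/triton lysis overnight; normalized to 0.29 uM artemisinin and DMSO.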

The nature of experiment [4]: qHTS profiling of the MIPE4 collection as inhibitors of Plasmodium falciparum (3D7) proliferation (AID 743344).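 Further: scaled between DMSO vehicle wells and 0.29 µM artemisinin as full inhibition.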 Particulars: P. falciparum 3D7 in erythrocytes, SYBR Green DNA fluorescence, 72 h; at 28.5 µM (top of the series) unless noted. Summed up:
as §1

Experiment [5] in a line: qHTS profiling of the MIPE4 collection as inhibitors of Plasmodium falciparum (DD2) proliferation (AID 743345). The settings on record: P. falciparum Dd2 in erythrocytes, SYBR Green DNA, 72 h; at 28.5 µM (top of the series) unless noted. Summed up: as §1
Experiment [6] in a line: qHTS profiling of the MIPE4 collection as inhibitors of Plasmodium falciparum (DD2) proliferation (Rep 2) (AID 743346). Particulars: P. falciparum Dd2 in erythrocytes, SYBR Green DNA, 72 h; at 28.5 µM (top of the series) unless noted. Summed up: as §1
Experiment [7] in a line: qHTS profiling of the MIPE4 collection as inhibitors of Plasmodium falciparum (HB3) proliferation (AID 743347).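 Further: plate controls were DMSO vehicle wells for no effect and artemisinin wells for full effect.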 Particulars: P. falciparum HB3 in erythrocytes, SYBR Green DNA, 72 h; at 28.5 µM (top of the series) unless noted. The essentials: as §1
A short description of experiment [8]: High-throughput drug toxicity screening in the BPDCN cell line Gen2.2 (AID 1224824).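 Further: cells exposed to compounds for 48 h before reading.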 Particulars: Gen2.2 BPDCN cells; at 45.8 µM (top of the series) unless noted. The essentials: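 Seed 500 exponentially growing Gen2.2 cells/well; add compounds by pin tool; incubate 48 h, 37 °C, 5% CO2; add CellTiter-Glo, 15 min RT; read luminescence. % activity vs DMSO (100%) and bortezomib (0%).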

Experiment [9] is described as follows: High-throughput drug toxicity screening in the BPDCN cell line Cal-1 (AID 1224825). The settings on record: Cal-1 BPDCN cell viability, qHTS; at 45.8 µM (top of the series) unless noted. The essentials: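 500 Cal-1 cells/well, RPMI + glutamine + 10% FBS (phenol red-free); cpd added by pin tool; 48 h, 37C, 5% CO2; CTG 15 min RT, lumi read. Normalised: DMSO 100%, bortezomib 9.2 uM 0%.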

Experiment [10] is described as follows: qHTS assay for measurement of the activity of small molecule inhibitors on Zika virus induced Caspase-3 activity in human iPSC derived neural progenitor cells (hNPCs) (AID 1224857; active means well fitted curve in the direction sought with a large enough effect; an effect the other way counts as inactive or inconclusive; further: % of control where 0% means no effect; nearly all actives have a fitted effect of over 65% in size). The essentials: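 After overnight (16–20 h) culture at 350 cells/well, hNPCs get compound, then ZIKV 2 FFU/cell one hour later. Six hours on, Caspase-Glo 3/7 is added and luminescence measured.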

Experiment [11] is described as follows: qHTS assay for measurement of the activity of small molecule inhibitors on Zika virus induced Caspase-3 activity in human astrocytoma cells (AID 1224859; active means well fitted curve in the direction sought with a large enough effect; an effect the other way counts as inactive or inconclusive;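 further: plate controls were ZIKV-infected untreated cells for no effect and uninfected cells for full effect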). Summed up:
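Inhibition of Zika-induced caspase-3/7 activity: SNB-19 cells, 1 h compound pretreatment, ZIKV 2 FFU/cell for 6 h at 37 C, Caspase-Glo luminescence read-out.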

Experiment [12] can be described thus: qHTS Screen of the MIPE 4.0 Collection Against Ewings Sarcoma (RDES) (AID 1259252; active means well fitted curve in the direction sought with a large enough effect; an effect the other way counts as inactive or inconclusive; further: potency means the concentration at half of the fitted maximal effect; nearly all actives have a fitted effect of over 35% in size). Summed up:
(§2)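 CellTiter-Glo luminescence after 48 h compound exposure (titration) gave viability; percent activity used DMSO-treated cells as no inhibition and medium-only wells as full inhibition. Cells grown in RPMI/5% FBS, dosed 4 h post-seeding.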

Experiment [13] can be described thus: qHTS Screen of the MIPE 4.0 Collection Against Ewings Sarcoma (TC32) (AID 1259256; active means well fitted curve in the direction sought with a large enough effect; an effect the other way counts as inactive or inconclusive; further: nearly all actives have a fitted effect of over 45% in size; further: potency means the concentration at half of the fitted maximal effect). The essentials: as §2
A short description of experiment [14]: qHTS assay to identify small molecule inhibitors of chordoma cells - UCH-1 (AID 1259355; active means well fitted curve in the direction sought with a large enough effect; an effect the other way counts as inactive or inconclusive; further: on the % scale 0 is the no-effect control and ±100 the full control effect; nearly all actives have a fitted effect of over 55% in size). The essentials:
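Seed 800 cells per well; incubate overnight at 37 C, 5% CO2. Add test compounds (15 concentrations), then the auranofin–topoisomerase-agent combination. Incubate 48hr, add CellTiter-Glo, wait 30min, read luminescence.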

Experiment [15] is described as follows: Identifying Small Molecule Inhibitors of Pancreatic Cancer Stem Cells (A2780, Spheroid) (AID 1259357; active means well fitted curve in the direction sought with a large enough effect; an effect the other way counts as inactive or inconclusive; further: potency means the concentration at half of the fitted maximal effect;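 further: spheroids pre-formed over 14 days in stem cell medium on hydrogel; compound exposure lasted 48 h before the ATP luminescence read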). Particulars: Potency: A2780 spheroid viability. Summed up: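 Spheroids grown 14 days in stem cell media on nonadherent hydrogel before screening; cells attached 4 h, then compound exposure 48 h at 37C, 5% CO2. CellTiter-Glo luminescence normalized to DMSO (no inhibition) and no-cell wells (full inhibition).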

A short description of experiment [16]: qHTS Screen of the MIPE 4.0 Collection Against Ewings Sarcoma (TC71) (AID 1259253; active means well fitted curve in the direction sought with a large enough effect; an effect the other way counts as inactive or inconclusive; further: potency means the concentration at half of the fitted maximal effect; nearly all actives have a fitted effect of over 40% in size). The essentials: as §2
The nature of experiment [17]: qHTS Screen of the MIPE 4.0 Collection Against Ewings Sarcoma (EW8) (AID 1259255; active means well fitted curve in the direction sought with a large enough effect; an effect the other way counts as inactive or inconclusive; further: nearly all actives have a fitted effect of over 35% in size; further: potency means the concentration at half of the fitted maximal effect;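 on viability: 100% = DMSO-treated cells and 0% = medium-only wells without cells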). Summed up:
as §2

For `CCOc1ccn(-c2ccc(F)cc2)c(=O)c1C(=O)Nc1ccc(Oc2ccnc(N)c2Cl)c(F)c1`, the remaining parasite growth % (stronger effect = lower value) in experiment [1] worked out at 83.7%. In experiment [2], the activity, percent of control amounted to 56.6%. In addition, in experiment [3], the remaining proliferation (% of control), lower = more inhibition was 36.7%. Moreover, the parasite growth, % of DMSO control in [4] was 41.2%. Moreover, the parasite growth remaining, % of DMSO control (lower = more inhibition) in experiment [5] is 80.4%. Besides, the parasite growth, % of control (lower = inhibition) in experiment [6] is 36%. In addition, in experiment [7], the growth, % of control turned out to be 73%. Also, the cell viability, % of control (lower = more cytotoxic) in experiment [8] amounted to 145%. In experiment [9], the viability (% of control) came out at 23.7%. The Potency entry in experiment [10] and in experiment [11] was “inactive” each time. Also, the Potency in experiment [12] and in experiment [13] was 23.5 µM (active) in each case.

With `OCCC#Cc1nc(-c2ccc(F)cc2)c(-c2ccncc2)n1CCCc1ccccc1`, the remaining parasite growth % (stronger effect = lower value) in experiment [1] turned out to be 1.18%. The same molecule registered a remaining proliferation (% of control), lower = more inhibition in experiment [3] of 7.5%. This molecule gave a parasite growth, % of DMSO control in experiment [4] of 15%. Besides, the parasite growth remaining, % of DMSO control (lower = more inhibition) in [5] was determined as 21.2%. Further, the parasite growth, % of control (lower = inhibition) in experiment [6] came to 15.5%. The growth, % of control in [7] is 7.31%. For the same molecule, the cell viability, % of control (lower = more cytotoxic) in experiment [8] is 98.7%. In experiment [9], the viability (% of control) is 18.4%. Further, the Potency result in [10] and in experiment [11] was “inactive” in each case.

With `CCCc1nc2c(C)cc(-c3nc4ccccc4n3C)cc2n1Cc1ccc(-c2ccccc2C(=O)O)cc1`, the remaining parasite growth % (stronger effect = lower value) in experiment [1] turned out to be 103%. The activity, percent of control in [2] stood at 94%. The same molecule came in with a remaining proliferation (% of control), lower = more inhibition in experiment [3] of 66.6%. The molecule also gave a parasite growth, % of DMSO control in experiment [4] of 6.42%. In experiment [5], the parasite growth remaining, % of DMSO control (lower = more inhibition) stood at 16.2%. In experiment [6], the parasite growth, % of control (lower = inhibition) was found to be 21.8%. The growth, % of control in experiment [7] came out at 7.75%. The cell viability, % of control (lower = more cytotoxic) in experiment [8] was 126%. Further, the viability (% of control) in experiment [9] was determined as 103%. Besides, the Potency entry in experiment [10], in experiment [11], in experiment [14] and in [15] was “inactive” in each case.

Take `Cn1cnc2c(F)c(Nc3ccc(Br)cc3Cl)c(C(=O)NOCCO)cc21`: the remaining parasite growth % (stronger effect = lower value) in [1] came to 91.2%. The molecule also yielded an activity, percent of control in experiment [2] of 90.2%. The remaining proliferation (% of control), lower = more inhibition in experiment [3] came out at 94.6%. The parasite growth, % of DMSO control in experiment [4] came out at 58.2%. Also, the parasite growth remaining, % of DMSO control (lower = more inhibition) in [5] was determined as 95.9%. For the same molecule, the parasite growth, % of control (lower = inhibition) in [6] was 57.1%. The growth, % of control in [7] is 97.3%. Besides, the cell viability, % of control (lower = more cytotoxic) in experiment [8] is 4.9%. Also, the viability (% of control) in [9] was found to be 23.1%. For the same molecule, the Potency result in [10] and in [11] was “inactive” throughout. Besides, the Potency in experiment [16] is 16.6 µM (active); in [17] it was 2.64 µM (active); in experiment [13] it was 20.9 µM (active).

On to `CN(C)c1ccc(Nc2nc(N)n(C(=O)c3c(F)cccc3F)n2)cc1`, for which, in experiment [1], the remaining parasite growth % (stronger effect = lower value) came out at 4.41%. The molecule also yielded an activity, percent of control in experiment [2] of 8.82%. The molecule further showed a remaining proliferation (% of control), lower = more inhibition in [3] of 7.62%. In addition, the parasite growth, % of DMSO control in [4] is 10.5%. Moreover, the parasite growth remaining, % of DMSO control (lower = more inhibition) in experiment [5] was found to be 51.7%. For the same molecule, the parasite growth, % of control (lower = inhibition) in [6] was determined as 13.6%. Further, the growth, % of control in experiment [7] was 6.51%. Further, in experiment [8], the cell viability, % of control (lower = more cytotoxic) amounted to 73.4%. Further, the viability (% of control) in experiment [9] was 14.1%. Further, in experiment [11], the Potency entry is “inactive”. For the same molecule, the Potency is 5.9 µM (active) in experiment [12], 0.132 µM (active) in [17] and 18.7 µM (active) in experiment [15].

`CN(C(=O)c1ccc(F)cc1C(F)(F)F)C1CCN(c2nnc(-c3ccnn3C)c3ccccc23)CC1`: the remaining parasite growth % (stronger effect = lower value) in [1] is 59.4%. The same molecule showed an activity, percent of control in [2] of 71.6%. In addition, the parasite growth, % of DMSO control in experiment [4] was 16.1%. For the same molecule, the parasite growth remaining, % of DMSO control (lower = more inhibition) in experiment [5] is 61.1%. Moreover, in experiment [6], the parasite growth, % of control (lower = inhibition) was found to be 45.1%. The growth, % of control in [7] came out at 21.1%. In experiment [8], the cell viability, % of control (lower = more cytotoxic) amounted to 13.6%. The viability (% of control) in [9] was 80.2%. The Potency entry in experiment [10] and in experiment [11] was “inactive” throughout. For the same molecule, in experiment [12], the Potency is 20.9 µM (active).

For `COc1ccc([C@@H]2CC(=O)c3c(O)cc(O[C@@H]4O[C@H](CO[C@@H]5O[C@@H](C)[C@H](O)[C@@H](O)[C@@H]5O)[C@@H](O)[C@H](O)[C@@H]4O)cc3O2)cc1O`, the parasite growth, % of DMSO control in [4] is 83.3% and 61.8%. Further, the parasite growth remaining, % of DMSO control (lower = more inhibition) in experiment [5] is 90.3% and 85.6%. In addition, in experiment [6], the parasite growth, % of control (lower = inhibition) was 120% and 81.3%. The growth, % of control in experiment [7] was 92% and 93.5%. Also, the cell viability, % of control (lower = more cytotoxic) in [8] was 52.6% and 176%. Further, the viability (% of control) in experiment [9] was 54.1% and 116%. Further, the Potency entry in [10], in experiment [11] and in experiment [17] was “inactive” each time. Further, the Potency entry in experiment [13] was “inactive and 23.5 µM (active)”.

With `O=C(NOC[C@H](O)CO)c1ccc(F)c(F)c1Nc1ccc(I)cc1F`, in [1], the remaining parasite growth % (stronger effect = lower value) worked out at 106%. The molecule also yielded an activity, percent of control in experiment [2] of 98.3%. For the same molecule, the parasite growth, % of DMSO control in [4] was 86.4%. Moreover, the parasite growth remaining, % of DMSO control (lower = more inhibition) in [5] is 102%. Moreover, the parasite growth, % of control (lower = inhibition) in [6] was 95.7%. The molecule also came in with a growth, % of control in experiment [7] of 97.2%. In addition, in experiment [8], the cell viability, % of control (lower = more cytotoxic) stood at 14.5%. In experiment [9], the viability (% of control) was found to be 41.6%. Besides, the Potency result in experiment [10] and in experiment [11] was “inactive” in each case. For the same molecule, the Potency in experiment [12] was 23.5 µM (active).
